Source: ChEMBL document CHEMBL3988442, “University of Dundee, Small-Polar-MMV Screening Library” (2021)
The whole screen tested about 48,000 compounds, of which about 13,000 (27%) showed an effect of 50% or more. This is one part of the list.

What follows are compounds tested on Wolbachia pipientis (assay: Anti-Wolbachia Cell-Based Screen). Details: 5 µM.
Type: functional
Design: scale not given: in the data most compounds retested in dose-response had high values

| SMILES | Percent Effect [%] |
| --- | --- |
| Cc1ccccc1S(=O)(=O)CCOC(C)C | -3.521 |
| CC(=O)N1CC(=O)N(c2ccccc2)CC12CCN(Cc1ccsc1)C2 (stereo not given) | -2.634 |
| CN(C)c1cccc(C(=O)N2CCCc3cc(OC(F)(F)F)ccc32)c1 | 5.74 |
| CN(C)C(=O)C1CN(Cc2cccs2)CCN(S(C)(=O)=O)C1 (stereo not given) | 110.5 |
| CSc1nccn1-c1cccc(C(=O)NCCN2CCS(=O)(=O)CC2)c1 | 100.7 |
| CCCn1ccc(C(=O)N2CCC(C)CC2)n1 | -7.324 |
| Cn1cc(CNC(=O)C2CCCN(Cc3cccc(F)c3)C2)cn1 (stereo not given) | -5.601 |
| COc1ncccc1NC(=O)N(Cc1ccccn1)C1CC1 | 99.69 |
| COCCCN1C(=O)CC[C@H]2CN(Cc3ccc4nonc4c3)CC[C@H]21 | -13.98 |
| COc1c(CNCc2ccc(CN3CCOCC3)cc2)c(C)nn1C | -11.29 |
| CN(C)S(=O)(=O)N1CCN(C(=O)OC(C)(C)C)CC12CCCCC2 | 120.5 |
| O=S(=O)(CCCS(=O)(=O)c1ccc2c(c1)OCCCO2)c1ccccc1 | -9.516 |
| CCN1CCN(S(=O)(=O)c2cc(C)c(Cl)cc2Cl)CC1 | 18.7 |
| Cc1nc(CC(=O)N2CCCN(c3ccc(F)cc3)CC2)cs1 | 6.987 |
| CCOc1ccc(N(C)S(=O)(=O)c2c[nH]c(C(C)C)n2)cc1 | -17.69 |
| O=C(c1ccc2c(c1)[nH]c(=O)n2C1CCCC1)N1CC(O)C1 | -1.674 |
| NC(=O)CC1CCCCN1C(=O)c1cccc(C(F)(F)F)c1 (stereo not given) | 118.1 |
| Cc1ccc(CCC(=O)N2CCCC(n3cncn3)C2)c(C)c1 (stereo not given) | -8.257 |
| COc1ccc(CNC(=O)C(NC(=O)Cc2ccccc2)C(C)C)cn1 (stereo not given) | 88.86 |
| O=C(NC[C@H]1OC[C@@H]2CCN(C(=O)c3ccco3)C[C@@H]21)C1CC1 | -4.179 |
| Cc1ncsc1CCN(C)C(=O)CN1CCOC1=O | 2.507 |
| COCC1CC2(CCN(C(N)=O)CC2)CN1Cc1csc(C)n1.O=C(O)C(F)(F)F (stereo not given) | -7.067 |
| CC(Cc1cn(CCc2nnn[nH]2)nn1)c1ccccc1 (stereo not given) | 103.4 |
| CC(C(=O)NCCc1cccs1)N1CCC(n2ccnc2)CC1 (stereo not given) | 14.05 |
| CC(C)Cn1cnnc1C1CCCN1C(=O)c1ccc(F)cc1F (stereo not given) | -3.293 |

| SMILES | Percent Effect [%] |
| --- | --- |
| O=C(Cc1c[nH]c2ccccc12)NCC1CCN(Cc2c[nH]cn2)C1 (stereo not given) | -4.859 |
| Cc1cccc(NS(=O)(=O)c2cnn(C)c2)c1C#N | -6.698 |
| CCOC[C@@]12CCC[C@@H]1CN(C(=O)COc1ccccc1OC)C2 | 101.3 |
| CN(C(=O)c1cccc(Cl)c1)C1CCN(c2ccccn2)CC1 | 127.4 |
| COc1ccccc1C(=O)Nc1c(C)cnn1CC1CC1 | -3.808 |
| Cc1cnc(N2CC3(CCN(C(=O)c4ccoc4)C3)C2)nc1 | -4.182 |
| Cc1nnsc1C(=O)NCC1CCN(c2ccccn2)CC1 | 1.014 |
| Cc1nc(C2CCN(CC(=O)NC3CC3)CC2)cc(N2CCOCC2)n1 | -4.261 |
| CN(C1CCCCC1)S(=O)(=O)N1CCN(Cc2ccco2)CC1 | 20.54 |
| O=C1CC(C(=O)Nc2nnc(-c3ccoc3)[nH]2)c2ccccc2N1 (stereo not given) | -8.464 |
| CCCN(C)c1ccc(C(=O)NCc2ccnc(C)n2)cc1 | 14.15 |
| Cc1c[nH]c(CN(C)C(=O)CCn2cnc3ccccc32)n1 | -8.611 |
| CCn1ccnc1CN1CCN(CC(O)Cn2cccn2)CC1 (stereo not given) | -2.692 |
| CC(=O)N1CCC2(CC1)CN(C(=O)C1CC1)c1ccc(F)cc12 | -23.77 |
| CC(C)Nc1nc2c(cc1C(=O)O)CCN(Cc1ccsc1)CC2.O=C(O)C(F)(F)F.O=C(O)C(F)(F)F | 98.93 |
| O=C(NCc1ccoc1)c1ccc(C2CCCN2CC2CCOCC2)s1 (stereo not given) | -3.898 |
| Cn1nc(CN2CCCC2)c2c1CN(C(=O)c1cnccn1)CC2 | -11.87 |
| Cc1noc(C)c1CN(C)C(=O)c1n[nH]c(N)c1-c1ccccc1 | 103.1 |
| CCc1ccccc1OCCN1CC[C@@]2(O)CCNC[C@H]2C1 | 3.949 |
| CC(C)c1nn(C)c(N(C)C)c1CNC1CCN(C2CC2)CC1.Cl | -24.68 |
| Cc1noc(C)c1CN1CC2(CCN(C(=O)c3cccn3C)C2)CC1=O (stereo not given) | -4.057 |
| O=C(c1cc(Cl)ccc1F)N1CCCC1Cn1cccn1 (stereo not given) | 101.1 |
| COc1ncccc1NC(=O)N(Cc1ccc(C)o1)C1CC1 | -9.414 |
| CCCc1nc(C)cc(N2CCC3(CCC(=O)N(CCO)C3)CC2)n1 | 3.34 |
| CC/N=c1\nc(NCC)nc2n1C(O)(Nc1ccc(C)cc1C)CS2 (stereo not given) | 134.3 |

| SMILES | Percent Effect [%] |
| --- | --- |
| CC(NC(=O)NCCN1CCCCCC1=O)c1nncn1C (stereo not given) | -0.9457 |
| Cc1cccc2c1nc1n2[C@@H](CNC(=O)c2cnccn2)COC1 | -0.5308 |
| COCc1cnc2n1CCN(S(=O)(=O)c1c(C)nn(C)c1C)C2C (stereo not given) | -6.968 |
| CN(C)Cc1ccc(C2CCCCN2C(=O)c2cc(=O)[nH]c(=O)[nH]2)cc1 (stereo not given) | -0.1381 |
| Cc1cnc(CNC(=O)CCCn2cnc3ccccc3c2=O)cn1 | 123.4 |
| CC(C)c1cc(NC(=O)c2ccc([S+]([O-])C(C)C)cc2)[nH]n1 (stereo not given) | 112.1 |
| CC(C)Cn1cnc2ccc(NC(=O)CCCn3cccn3)cc2c1=O | 102.5 |
| CCN(CC)C(=O)CSc1ccc(C(F)(F)F)cn1 | 0.9721 |
| C[C@@H]1CN(S(C)(=O)=O)C[C@]12CCN(Cc1cccnc1)C2=O.O=C(O)C(F)(F)F | 104.4 |
| Cc1ccc(CNCCC(O)(c2nccn2C)C(F)(F)F)o1 (stereo not given) | -16.77 |
| CC(Cn1cccn1)NS(=O)(=O)Cc1ccccc1 (stereo not given) | -19.72 |
| CC(=O)N(Cc1ncc(C)o1)C1CCN(Cc2csc(C)n2)C1 (stereo not given) | 123.5 |
| COc1ccc(S(=O)(=O)N2CCn3cnc(COCC4CC4)c3C2)cc1 | -5.165 |
| Cc1c(NC(=O)CN2CCC(Oc3cnccn3)CC2)cnn1C | 146 |
| COCCCN1CCCN(C(C)C(=O)Nc2cccc(I)c2)CC1 (stereo not given) | 23.62 |
| Cc1cccc(CN2CCc3onc(CO)c3C2)n1.O=C(O)C(F)(F)F | 107.8 |
| CNC(=O)C(NC(=O)c1nccn2ccnc12)c1ccc(F)c(F)c1 (stereo not given) | 7.625 |
| CCN(CC)c1ccc(CNC(=O)c2cccc(C)n2)cn1 | 13.97 |
| O=C(c1ccc(-n2cc(Br)cn2)cc1)N1CCN(c2cnccn2)CC1 | 12.88 |
| Cc1cccc(NS(=O)(=O)c2ccc(C#N)nc2)c1C#N | -1.647 |
| Cc1noc(C(C)C)c1C(=O)NCC(c1cccc(F)c1)N(C)C (stereo not given) | -3.913 |
| O=C(COC[C@@]12CCC[C@@H]1CN(C1CCCC1)C2)N1CCCC1.O=C(O)C(F)(F)F | 93.22 |
| O=C(O)C(F)(F)F.O=C(O)C(F)(F)F.c1csc(CN2C[C@@H]3OCCN(CC4CCCO4)[C@@H]3C2)c1 (stereo not given in full) | -7.067 |
| CC(Cc1cnccn1)NC(=O)c1cccc(CC2CCNCC2)c1 (stereo not given) | -6.406 |
| CCC(C(=O)NCc1csc(-c2ncccn2)n1)n1cccn1 (stereo not given) | 6.719 |

| SMILES | Percent Effect [%] |
| --- | --- |
| Cc1occc1C(=O)N1CCC2(CCCN(Cc3cccs3)C2)C1.O=C(O)C(F)(F)F (stereo not given) | -3.04 |
| COCCc1noc(CN(C)C2CCCN(c3ccc(C)nn3)C2)n1 (stereo not given) | -2.157 |
| CCc1ccc(CN2CCC3(CC2)C(=O)N(C)CCN3CC2CC2)cc1.O=C(O)C(F)(F)F | -26.46 |
| COCCCN1CC2(CCCCN2C(C)=O)CC1=O (stereo not given) | 3.783 |
| c1csc(CCNC2CCc3ncnn3C2)c1 (stereo not given) | -10.08 |
| Cc1nnsc1CN1CCCC1c1nc(-c2ccccc2)no1 (stereo not given) | 16.39 |
| O=C(NCC1CCCCC1)N1C[C@H]2C[C@H](C(=O)N3CCOCC3)[C@@H](C1)O2 | -10.09 |
| CCn1nc2c(cc1=O)CN(Cc1nc3ccccc3c(=O)[nH]1)CC2 | -16.27 |
| CC(=O)N1CCOC(c2ccnc(N(C)C)n2)C1 (stereo not given) | 93.18 |
| Cc1ccc(S(=O)(=O)N(C)CC(N)=O)c(Cl)c1 | 2.18 |
| CC[C@H](C)Cn1nc(C2CCNCC2)n(Cc2ccccc2)c1=O | -2.943 |
| O[C@H]1CN(CCCOc2ccccc2F)CC[C@@]12CCCO2 | 134.4 |
| Cc1cc(C2CCCN2CC(=O)N(CCC#N)c2ccccc2F)on1 (stereo not given) | 6 |
| COc1cccc(CN2CCCC2c2ccc[nH]2)c1 (stereo not given) | 13.97 |
| CC(C)N1CCC(Cc2cc(-c3cccc(C(=O)O)c3)ncn2)C1 (stereo not given) | -6.349 |
| NC(=O)NCC(=O)N1CCC(c2cc(-c3ccccc3Cl)n[nH]2)CC1 | 9.084 |
| CNC(=O)COc1c(C(C)=O)ccc(Cl)c1Cl | -15.04 |
| CC(=O)N1C[C@H](NS(=O)(=O)N2CCCC2)[C@@H](c2ccc(C)o2)C1 | -3.445 |
| O=C(N1CCC(Oc2ccncc2)C1)C1(c2cccc(F)c2)CC1 (stereo not given) | -3.42 |
| Cc1nc(O)c2nnn(C[C@H]3CCCN3C(=O)c3ccc(F)cc3)c2n1 | 99.59 |
| CC(C)NC(=O)c1ccc2c(c1)nc1n2CCN(c2ccccc2)C1 | 20.1 |
| O=C1N(Cc2ccccc2)C[C@H]2CN(Cc3ccccc3Cl)CCN12 | -1.651 |
| CCCn1cc(Cl)c(C(=O)N2C[C@H]3C[C@H](OC)C[C@H]3C2)n1 | 128.4 |
| CC(C)Cc1ncc2c(n1)CN(c1cc(NC3CC3)nc(N)n1)C2 | 10.04 |
| CN(CC1(O)CCCCC1)C1CCCN(Cc2noc(C3CC3)n2)C1 (stereo not given) | 0.01553 |
